Laboratory results published in ChEMBL document CHEMBL1157539, “Thousands of chemical starting points for antimalarial lead identification” (Nature, 2010).

Each compound was assayed on Plasmodium falciparum (assay: GSK_TCMDC: Inhibition of Plasmodium falciparum Dd2 in whole red blood cells, using parasite LDH activity as an index of growth. Test compounds present at 2uM).
Assay type: functional

Q: How did the Inhibition turn out when `CS(=O)(=O)c1cccc(-c2cnc3[nH]cc(-c4ccc(C(=O)O)cc4)c3c2)c1` was run?
A: The Inhibition was 100%.

Q: How did the Inhibition turn out when `Br.CC(CON1C(N)=NC(N)=NC1(C)C)Cc1ccc(Cl)cc1Cl` (centres undefined) was run?
A: Its Inhibition is 97%.

Q: How did the Inhibition turn out when `O=C(Nc1cccc(-c2ccc(-c3nc4cc(C(F)(F)F)ccc4[nH]3)cc2)c1)c1cccnc1` was run?
A: The Inhibition was 97%.

Q: With `Cc1ccc(S(=O)(=O)N2CCCN(C(=O)c3cc(-c4ccccc4)[nH]n3)CC2)cc1` as the compound, how does the Inhibition read?
A: Its Inhibition is 93%.

Q: How did the Inhibition turn out when `Cc1nnc(NC(=O)c2cn(-c3ccccc3)nc2-c2ccccc2C)o1` was run?
A: The Inhibition was 87%.

Q: With `CN(C)CCNCc1cccc(-c2cccc(-c3nc4ccccc4[nH]3)c2)c1.O=C(O)C(F)(F)F` as the compound, how does the Inhibition read?
A: The Inhibition was 63%.

Q: With `Cl.O=C(CNC1=NCCN1)Nc1ccc(NC(=O)Nc2ccc(NC(=O)CNC3=NCCN3)cc2)cc1` as the compound, how does the Inhibition read?
A: Its Inhibition is 75%.

Q: How did the Inhibition turn out when `CCN(CCCN1CCCCC1)c1cc(C)nc(Nc2ccc(C(F)(F)F)cc2)n1.O=C(O)C(F)(F)F` was run?
A: Its Inhibition is 99%.

Q: Which Inhibition does the source give for `COCCNCc1ccc(-c2cccc(CNc3ccc(OC)cc3)c2)cc1.O=C(O)C(F)(F)F` here?
A: The Inhibition was 2%.

Q: `COc1cc(N)c(Cl)cc1C(=O)NC1CCC(NCC2CCCCC2)CC1.Cl` (centres undefined) was tested. Which Inhibition did it give?
A: The Inhibition was 85%.

Q: With `CC(C)CCN1CCC(Oc2cccc(NC(=O)c3ccc(C(F)(F)F)cc3)c2)CC1.O=C(O)C(F)(F)F` as the compound, how does the Inhibition read?
A: The Inhibition was 6%.

Q: `Nc1c2ccccc2nc2ccc(-c3ccccc3)cc12` was tested. Which Inhibition did it give?
A: Its Inhibition is 99%.

Q: How did the Inhibition turn out when `CC(C)CNCc1cccc(-c2ccccc2CN(C(=O)NCCc2ccccc2)C2CCN(Cc3ccccc3)CC2)c1.O=C(O)C(F)(F)F` was run?
A: The Inhibition was 82%.

Q: With `CC(C)Cn1cc(C2CCN(CCN3CCC(CNC(=O)c4ccc(NC(=O)c5cc(Cl)cc(Cl)c5)cc4)CC3)CC2)c2ccccc21` as the compound, how does the Inhibition read?
A: The Inhibition was 96%.
